# Results: PubChem BioAssay AID720517 (National Center for Advancing Translational Sciences (NCATS), 2013)
# Results filed as inconclusive are left out. The source made the active and inactive calls. Calls follow the shape of the dose curve; as a rule, active = well fitted activation curve with a large enough effect; inconclusive = small, poorly fitted or top-dose-only effect; inactive = flat fitted curve, though single readings scatter.
# Assay: qHTS for Inhibitors of Cell Surface uPA Generation: FP59 Counterscreen for Cherry-picked Compounds; also: 0% is about no effect
# Conditions: FP59 anthrax toxin cytotoxicity counterscreen, cells; series mostly up to 115 µM; activity (protection from FP59): at the top concentration
row,SMILES,activity (protection from FP59)
1,COc1cc(CNCc2ccc3c(c2)OCO3)c([N+](=O)[O-])cc1OC,-1.32% (inactive)
2,CCOc1cc(/C=N/Nc2cc(C)nc3ccc(C)cc23)ccc1O,-1.03% (inactive)
3,O=C(CCCC(=O)N(c1cccc(F)c1)C(C(=O)NC1CCCC1)c1ccc(O)cc1)Nc1ccccn1 (stereo not drawn),-1.23% (inactive)
4,COc1cc(/C=N/NC(=O)Cc2csc(C)n2)ccc1OCC(C)C,-1.19% (inactive)
5,COCCNC(=S)N(CCc1c(C)[nH]c2ccccc12)Cc1ccco1,-1.09% (inactive)
6,COC(=O)CCSCC(=O)N1N=C(c2ccc(OC)cc2)CC1c1cccc(OC)c1OC (stereo not drawn),-1.4% (inactive)
7,O=C(COC(=O)c1ccc2ncsc2c1)NCc1cccc(Cl)c1,-1.35% (inactive)
8,CS(=O)(=O)N1CCC(C(=O)Nc2ccccc2)CC1,-1.14% (inactive)
9,Clc1ccc(C2=NN=C3COc4ccccc4N3C2)cc1,-1.23% (inactive)
10,CC(=O)Oc1ccccc1C(=O)Nc1ccccc1C(=O)N1CCCC1,-1.41% (inactive)
11,CCCc1nn2c(=O)cc(CSCC(=O)Nc3ccccc3)nc2s1,-1.23% (inactive)
12,O=C(CNC(=O)c1ccc(Br)o1)NNC(=O)c1ccccc1,-1.44% (inactive)
13,O=C(NC[C@H]1CCCO1)c1cccc2c1C(=O)c1ccc(-c3ccc(F)cc3OCc3ccccc3)cc1S2(=O)=O,-1.32% (inactive)
14,O=[N+]([O-])c1ccc(C[n+]2cccc(O)c2)cc1,-1.21% (inactive)
15,CCCCNC(=O)c1cc2c(-c3ccc(Cl)cc3)nn(C)c2s1,-1.37% (inactive)
16,C=CCN1C=C2C(=O)C(C)(OC(=O)c3cnc4ccccc4n3)C(=O)C=C2C=C1/C=C/COC (stereo not drawn),-1.35% (inactive)
17,CC1CS(=O)(=O)CCN1N=Cc1ccc([N+](=O)[O-])o1 (stereo not drawn),2.87% (inactive)
18,Nc1nc2ccc(Br)cc2o1,-1.38% (inactive)
